Source: PubChem
Hits are enriched below; roughly 32% of the tested compounds scored in any of these assays.
CYP2C9 activ = human CYP2C9 activators, primary screen, biochemical, luminescence; 96,000 tested, 1.4% active; AID 1024, 2008; recombinant CYP2C9, luciferin-H conversion; hits give high values; factor 1 = untreated enzyme, 0 = blocked; activation factor at 5 µM;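 active = activation factor of 2 or more for CYP2C9 at a 5 µM dose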
PostGolgi yeast = phenotypic screen on post-Golgi transport, primary screen | post-Golgi transport phenotypic cell assay | inhibition, % at 10 µM | 98,000 tested, 0.9% active;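 also: yeast cells grown in 1536-well plates; yeast grown about 18 h at 30C before absorbance read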
PostGolgi ctrl = growth inhibition of yeast control strain, primary screen, counter-screen for post-Golgi transport modulator project; efflux-deficient yeast background strain, growth absorbance A615, 16 h; inhibition, % at 10 µM; 98,000 tested, 5% active; AID 738, 2007
CYP2C9 inh = blockers of cytochrome P450 2C9 activity – biochemical, luminescence, ADME assay, primary screen; CYP2C9 Supersomes, luciferin-H conversion; 96,000 tested, 20% active; inhibition, % at 5 µM;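 active = blocking of liver enzyme CYP2C9 beyond about 50% at 5 µM, limit read from the data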
CYP2C19 act = human CYP2C19 activators, primary screen, biochemical, luminescence; activation factor at 5 µM; Cytochrome P450 2C19 (Homo sapiens), P33261; AID 1025, 2008; recombinant CYP2C19, luciferin-H EGE luminescence; hits give high values; 0 = fully inhibited enzyme, 1 = untreated enzyme; 96,000 tested, under 10 active;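 active = activation factor of at least 2 at 5 µM in the primary screen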
Target sequence (P33261 whole entry, looked up): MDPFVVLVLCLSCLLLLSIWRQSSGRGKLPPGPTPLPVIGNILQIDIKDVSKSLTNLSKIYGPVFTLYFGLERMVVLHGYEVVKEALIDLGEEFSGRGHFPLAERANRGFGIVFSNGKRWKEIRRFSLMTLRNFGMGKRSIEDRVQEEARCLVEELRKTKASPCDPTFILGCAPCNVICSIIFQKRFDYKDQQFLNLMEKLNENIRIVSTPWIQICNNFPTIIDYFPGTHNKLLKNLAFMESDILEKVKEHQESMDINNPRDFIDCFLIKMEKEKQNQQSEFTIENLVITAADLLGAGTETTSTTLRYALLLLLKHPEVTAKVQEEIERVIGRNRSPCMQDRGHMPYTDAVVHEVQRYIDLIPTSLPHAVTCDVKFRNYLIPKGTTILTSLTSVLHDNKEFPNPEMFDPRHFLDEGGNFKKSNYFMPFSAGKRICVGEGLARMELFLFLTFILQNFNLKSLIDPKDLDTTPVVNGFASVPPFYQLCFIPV
CYP2C19 inh = blockers of cytochrome P450 2C19 activity – biochemical, luminescence, ADME assay, primary screen | P33261 | CYP2C19 Supersomes, luciferin-H EGE luminescence, 30 min | inhibition, % at 5 µM | 96,000 tested, 21% active;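 active = CYP2C19 inhibition above a set limit at 5 µM in the primary screen, cut at about 50% in these data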
Of the large screens only hits and unclear results are named; the others gave an inactive call. Rule as the data show it, unless noted: active = inhibition above about 30%; inactive = the rest.

COc1ccc(CC(=O)Nc2cccc(C(=O)O)c2C)cc1	PostGolgi ctrl 34
O=C(CSc1ncn(-c2ccccc2)n1)c1cccs1	CYP2C9 inh 71, CYP2C19 inh 94
CCCSc1cc(=O)n(-c2ccccc2)nc1C(=O)OCC	none
CC(NC(=O)Nc1ccccc1O)(C(F)(F)F)C(F)(F)F	none
NC(=O)c1c(NC(=O)COC(=O)CSc2nnc(-c3ccc(Cl)cc3)o2)sc2c1CCC2	CYP2C9 inh 79
Cc1cc2c(ccc3[nH]onc32)n1	none
CSc1nnc(Cn2c(=O)sc3ccccc32)n1-c1ccccc1C	none (no result: CYP2C9 activ, CYP2C9 inh, CYP2C19 act, CYP2C19 inh)
CC1(C)CC(=O)C2=C(C1)Nc1ncnn1C2c1ccccn1 (stereo unspecified)	none
Cc1cc(C)c(S(=O)(=O)Nc2ccc(O)cc2)c(C)c1	CYP2C19 inh 71.2
COc1ccc(C(=O)N2CCN(c3c(C)cccc3C)CC2)cc1OC	none
COc1ccc2c(c1)c1ncn(CCN3CCCCC3)c(=O)c1n2C	CYP2C9 inh 56.2
CC(C)NC(=O)C(=O)NCCc1ccc(Cl)cc1	CYP2C19 inh 92
COc1ccc(CC(=O)N2CC3(C)CC2CC(C)(C)C3)cc1 (stereo unspecified)	none
Cc1cc(C)nc(NC(=O)CSc2ccccn2)n1	none (no result: CYP2C9 activ, CYP2C9 inh, CYP2C19 act, CYP2C19 inh)
c1ccc2c(-c3nc(C4CCCCC4)no3)cc(-c3ccncc3)nc2c1	CYP2C9 inh 80.4, CYP2C19 inh 57.4
COc1ccc(CNC(=O)CSc2nc(-c3ccccc3)cc(-c3cccs3)c2C#N)cc1	CYP2C9 inh 68.6
O=C(NC1CCCC1)C1C2C=CC(C2)C1C(=O)N1CCOCC1 (stereo unspecified)	none
CC(C)C(NS(=O)(=O)c1cccs1)C(=O)N(C)Cc1ccccc1 (stereo unspecified)	CYP2C9 inh 96, CYP2C19 inh 96
c1ccc2c(c1)CCN(c1ncnc3c1[nH]c1ccccc13)C2	CYP2C9 inh 94.6, CYP2C19 inh 95.4
Cc1cc2n(n1)C(c1ccccc1Cl)Nc1ccccc1-2 (stereo unspecified)	CYP2C9 inh 75, CYP2C19 inh 86
COC(=O)c1ccc(C(=O)OC)c(NC(=O)c2cnc3n(c2=O)CCS3)c1	none (no result: CYP2C9 activ, CYP2C9 inh, CYP2C19 act, CYP2C19 inh)
CCCC(=O)Nc1cnc(NC(=O)c2cccc(F)c2)cc1C	CYP2C19 inh 68
CCN(CC)c1ccc(CN(C(=O)c2cc(OC)c(OC)c(OC)c2)C2CCS(=O)(=O)C2)cc1 (stereo unspecified)	none
CC(=O)c1ccc(NC(=O)C(C)Sc2nnnn2C)cc1 (stereo unspecified)	none
COc1ccc(S(=O)(=O)NCc2ccccn2)c(Cl)c1Cl	CYP2C9 activ 2, CYP2C19 inh 87.8
CC1(C)Cc2noc(N)c2C(C)(C)N1OC(=O)c1ccccc1	CYP2C9 inh 57, CYP2C19 inh 100
CCCS(=O)(=O)N1CCC(C(=O)NC2CCCC(C)C2C)CC1 (stereo unspecified)	none
N#CC1=C(N)N(c2ccccc2)C(c2ccccc2)C1(C#N)C#N (stereo unspecified)	CYP2C9 inh 55
CCCn1c(SCc2cc(=O)oc3ccc4ccccc4c23)n[nH]c1=O	PostGolgi yeast 30.3, CYP2C9 inh 84.0, CYP2C19 inh 77.8
Cn1cc([N+](=O)[O-])c(C(=O)Nc2cc(Oc3cccnc3)cc([N+](=O)[O-])c2)n1	CYP2C9 inh 78.1, CYP2C19 inh 72.4
CC(C)(C)OC(=O)NCCc1nnc(SCc2ccccc2Cl)o1	CYP2C9 inh 77, CYP2C19 inh 82
Cc1ccccc1NC(=O)C(C)O/N=C/c1cccc([N+](=O)[O-])c1 (stereo unspecified)	CYP2C9 inh 93, CYP2C19 inh 95
Cc1ccccc1N1CCN(C(=O)CCN2C(=O)c3ccccc3C2=O)CC1	none
CSc1nnc(-c2sc3cc(Cl)ccc3c2Cl)n1C	CYP2C19 inh 52.5
CCOc1ccc(S(=O)(=O)NCCC(=O)NCc2ccco2)cc1	none
COc1ccc(-c2cc(C(=O)N3CCN(C(c4ccccc4)c4ccccc4)CC3)no2)cc1	PostGolgi ctrl 42.0
CC(C)CC(=O)NC(NC(=S)Nc1sc2c(c1C#N)CCCC2)C(Cl)(Cl)Cl (stereo unspecified)	CYP2C9 inh 100.0, CYP2C19 inh 52.8
O=S(=O)(N1CCCCC1)N1CCN(c2ccc(F)cc2)CC1	CYP2C19 inh 58
Cn1c(/C=C/c2ccc([N+](=O)[O-])o2)nc2ccccc2c1=O	PostGolgi yeast 62, PostGolgi ctrl 41 (no result: CYP2C19 act, CYP2C19 inh)
O=C(CC1NC2CCCCC2NC1=O)Nc1cccc(C(F)(F)F)c1 (stereo unspecified)	none
OC1CC(c2ccco2)NC2(CCCCC2)C1 (stereo unspecified)	none
COC(=O)c1cc(NC(=O)Cc2ccc(OC)c(OC)c2)cc(C(=O)OC)c1	CYP2C9 inh 82
COCCNS(=O)(=O)c1ccc(SC)cc1	none
O=C(Oc1cccc(Oc2ccccc2)c1)N1CCOCC1	CYP2C19 inh 63
COc1cccc(-c2noc(C3CCCN(S(=O)(=O)c4cccc(Cl)c4C)C3)n2)c1 (stereo unspecified)	CYP2C9 inh 51
O=C(O)c1cccnc1SC1CC(=O)N(Cc2ccccc2)C1=O (stereo unspecified)	none
CCC(CC)n1[nH]c(=O)c2c(C)cc(C)nc21	none
Cc1nc2nc(-c3ccco3)[nH]n2c(=O)c1C	none
CCOC(=O)c1[nH]c2ccc(OC)cc2c1NC(=O)OC	none
CCOC(=O)N1N=C(c2ccc(C)cc2)CC1(O)C(F)(F)F (stereo unspecified)	CYP2C19 inh 59
CS(=O)(=O)Nc1ccccc1C(=O)Nc1cc(Cl)cc(Cl)c1	none
O=C(CN1CCCCC1)Nc1ccc(F)c(Cl)c1	CYP2C19 inh 80.9
CS(=O)(=O)N1N=C(c2ccc(Br)cc2)CC1c1cccs1 (stereo unspecified)	CYP2C19 inh 92
Cc1cc(N2CCOCC2)nc2ccc(NC(=O)CCC(=O)N3CCCCC3)cc12	none
Oc1ccc(/C=N/Nc2cccc3cccnc23)c(O)c1	CYP2C9 activ 3
CSc1ccc(S(=O)(=O)Nc2c(C)cccc2C)cc1	none
O=C(O)C1C2C=CC(O2)C1C(=O)Nc1ccc(S(=O)(=O)N2CCc3ccccc32)cc1 (stereo unspecified)	none
